This is one part of a sample in which hits are shown more often than they occur.
HT1080-NT tox = kills 2HG-producing HT-1080-NT fibrosarcoma cells. HT-1080-NT fibrosarcoma viability, CellTiter-Glo ATP luminescence, 48 h. Potency, µM (doses to about 46.1 µM), for inactives: at the top dose activity, negative = less viability, most hits filed as cytotoxic. hit rate 1.6% among 360,000. AID 686970;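 note: NT is the 2HG producing partner of a matched IDH1 knockdown line; potency is the fitted concentration of half-maximal effect; 0% = DMSO-treated cells and -100% = media-only wells without cells; nearly all actives have a fitted effect of over 55% in size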
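Read-out is CellTiter-Glo luminescence after 10 minutes at room temperature, following 48 hours' compound treatment of HT-1080-NT cells (750 cells/well, RPMI, 5% FBS, 37 degrees C).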
HT1080 IDH1KD tx = toxicity to HT-1080 IDH1 knockdown cells (counter line); HT-1080 IDH1 knockdown viability, ATP luminescence, 48 h; Potency, µM (series often up to 46.1 µM), without a hit: top-dose activity, negative = toxicity, most hits filed as cytotoxic; hit rate 2% among 360,000;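 note: potency is the fitted concentration of half-maximal effect; 0% = DMSO wells and -100% = cell-free medium wells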
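IDH1KD HT-1080 cells, 750/well, RPMI + 5% FBS; compound pinned after 2 h settling; 48 h, 37 °C; CellTiter-Glo luminescence; % activity normalised to DMSO and no-cell wells; curves fitted, classed by r2 and efficacy.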
IL-1B inflam inh = inhibitors of inflammasome signaling (IL-1 beta secretion). THP-1 LPS/ATP IL-1B secretion, AlphaLISA, 16 h; active compounds read low. activity change, % at 57.5 µM. hit rate 4.7% among 360,000. AID 743279; in the data active = activity change below about -50%; inconclusive = mostly about -30% to -49%
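THP-1 cells pretreated 1 hr with compounds (up to 57.5 uM final), then stimulated with LPS (250 ng/mL final) plus ATP (1.25 mM final); secreted IL-1B measured by AlphaLISA after 16 hr, decreased signal indicating inhibition.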
DT40 TDP1 CPT = growth inhibition of DT40 Tdp1-/-;hTDP1 cells with camptothecin (screen for TDP1 inhibitors) | chicken DT40 Tdp1-/-;hTDP1 cells + 20 nM CPT, ATP luminescence, 48 h | Potency, µM (series often up to 46.2 µM), without a hit: top-dose activity change, negative = growth inhibition, actives largely listed as inhibitors | hit rate 12% among 420,000 | AID 686979; note: potency is the fitted concentration of half-maximal effect; nearly all actives have a fitted effect of over 55% in size
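Cell growth measured by CellTiter-Glo luminescence after a minimum 48 h, 37 C compound exposure with 20 nM CPT in Tdp1-knockout DT40 cells stably expressing hTDP1, seeded 400/well; qHTS titration format.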
12-LOX inh = blocks human arachidonate 12S-lipoxygenase | Potency, µM (series often up to 108 µM), for inactives: at the highest dose activity change, negative = inhibition, hits mostly inhibitors | AID 1671190 | purified 12hLO, xylenol orange hydroperoxide absorbance | hit rate 1.1% among 580,000; note: potency is the fitted concentration of half-maximal effect
Target sequence (P18054 whole entry, looked up): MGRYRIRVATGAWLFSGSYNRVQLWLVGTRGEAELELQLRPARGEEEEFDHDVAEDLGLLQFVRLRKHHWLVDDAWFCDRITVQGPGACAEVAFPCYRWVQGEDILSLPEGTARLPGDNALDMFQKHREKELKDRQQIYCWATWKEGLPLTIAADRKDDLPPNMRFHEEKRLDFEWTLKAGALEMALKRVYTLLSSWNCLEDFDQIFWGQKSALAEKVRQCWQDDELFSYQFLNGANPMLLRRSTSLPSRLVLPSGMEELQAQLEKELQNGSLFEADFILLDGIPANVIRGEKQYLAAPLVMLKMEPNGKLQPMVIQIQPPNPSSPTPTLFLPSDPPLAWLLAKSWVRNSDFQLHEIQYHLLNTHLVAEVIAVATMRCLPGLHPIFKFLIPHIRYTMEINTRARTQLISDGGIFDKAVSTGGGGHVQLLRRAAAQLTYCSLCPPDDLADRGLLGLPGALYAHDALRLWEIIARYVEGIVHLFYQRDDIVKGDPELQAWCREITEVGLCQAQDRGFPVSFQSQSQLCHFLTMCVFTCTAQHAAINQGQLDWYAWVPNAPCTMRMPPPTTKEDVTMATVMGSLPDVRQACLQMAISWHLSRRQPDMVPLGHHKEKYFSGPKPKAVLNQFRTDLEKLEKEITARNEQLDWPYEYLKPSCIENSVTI
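Purified human 12hLO (150 nM final) in 25 mM Hepes, 0.01% Triton X-100, pH 7.0 was preincubated 15 min at room temperature with compound. Then 40 uM arachidonic acid was added, 30 min. Hydroperoxide was read by Fe-XO absorbance ratio 573/405 nm.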
DT40 TDP1 no CPT = qHTS for Inhibitors of human tyrosyl-DNA phosphodiesterase 1 (TDP1): qHTS in cells in absence of CPT; hit rate 15% among 420,000; DT40 Tdp1-/- hTDP1 cells, no CPT, ATP luminescence, 48 h; Potency, µM (titrated, usually from 46.2 µM), for inactives: at the top dose activity change, negative = growth inhibition, actives largely listed as inhibitors; note: potency is the fitted concentration of half-maximal effect; nearly all actives have a fitted effect of over 55% in size
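Camptothecin absent (DMSO only). Human TDP1-complemented DT40 knockout cells, 400 cells/well, 37 °C for minimum 48 hr; ATP measured via CellTiter-Glo, 30 min dark incubation, luminescence.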
Starred values were filed as active, the others as inactive; ? = inconclusive; / = no result given; [ ] = dose if it differs, or a comment. Unless noted, calls come from the whole dose curve; as a rule, active = well fitted curve in the direction sought with a large enough effect; inconclusive = small, poorly fitted or top-dose-only effect, or another doubt; inactive = no such curve, though single readings can be large; an effect the other way counts as inactive or inconclusive. Unless noted, % is set by controls: 0 for no effect and ±100 for the full control effect.

SMILES	HT1080-NT tox	HT1080 IDH1KD tx	IL-1B inflam inh	DT40 TDP1 CPT	12-LOX inh	DT40 TDP1 no CPT
CN(C)c1ccc(N=NS(=O)(=O)O)cc1	/	/	/	22µM*	?	24µM*
O=C(CSc1nc2ccccc2[nH]1)Nc1nc(-c2ccc(Br)cc2)cs1	-26%	?	-14	23µM*	-3%	16µM*
Cc1cc(F)ccc1-c1[nH]nc2ncc(-c3cn[nH]c3)nc12	/	/	/	/	15%[176 µM]	/
C/C(=N\NC(=O)OC(C)(C)C)c1cccc([N+](=O)[O-])c1	5%	3%	1	?	12%	?
COc1ccc(-c2nc(SC(CC(=O)NCc3ccco3)c3ccc(C)cc3)n[nH]2)cc1 (stereo not given)	/	/	/	/	-22%	/
CC(C)CCNC(=O)CCC1CCN(C(=O)c2ccccc2F)CC1	/	/	/	/	9%	/
CCOc1ccc(-c2cn(-c3ccc(C)cc3)c(SCC(=O)Nc3ccc(C)cc3)n2)cc1	/	/	/	?	-18%	?
NNC(=O)c1sc(-c2ccccc2)cc1N	-4%	-11%	-54*	?	-2%	?
Cn1ccnc1CN1C[C@@H](F)[C@@H](OCc2nc3ccccc3[nH]2)C1	/	/	/	/	102%[176 µM]	/
Cc1nc2cc(NS(=O)(=O)c3cc(Cl)cc(Cl)c3)ccc2o1	/	/	/	/	-27%	/
CC1CCCCC1NC(=O)NC(=O)CCl (stereo not given)	-18%	?	-96*	2.9µM*	-13%	5.2µM*
CCC(C)NC(=O)Cc1ccc(S(=O)(=O)N2CCCCC2)cc1 (stereo not given)	/	/	/	/	2%	/
CCC(CC)C(=O)Nc1c(C(=O)N2CCN(c3ccccc3)CC2)oc2ccccc12	?	-24%	-13	21µM*	-2%	8.2µM*
N#Cc1ccsc1NC(=O)C1=COCCO1	5%	-4%	-5	8%	-7%	8%
Cc1cccc(CN2CCC(CNC(=O)Nc3ccccc3F)CC2)c1	-7%	-2%	-11	-24%	1%	-29%
COc1ccccc1NC(=O)C1CCCN(c2ncnc3onc(-c4ccc(F)cc4)c23)C1 (stereo not given)	/	/	/	?	2%	16µM*
CCCN(CC1CCOC1)S(=O)(=O)c1cccc(C(F)(F)F)c1 (stereo not given)	/	/	/	/	4%	/
Cc1ccc2c(c1)-c1nc(-c3ccc4c(c3)NC(=O)CO4)cc(-c3ccc(Cl)cc3)c1CO2	/	/	/	1.5µM*	0%	1.3µM*
C=CCN(CC=C)C(=S)NC(=O)/C=C/c1ccc(C)cc1	13%	-1%	3	-16%	-20%	?
Cc1ccc(Nc2ccc(N3CCN(C(=O)c4ccc([N+](=O)[O-])cc4Cl)CC3)nn2)cc1	/	/	/	21µM*	-72%	18µM*
CCc1cc2c(=O)c(-c3nncn3-c3ccccc3)coc2cc1OCC(=O)NC(CC)C(=O)O (stereo not given)	/	/	/	/	-7%	/
O=C(Cn1ncc2c3ccccc3n(Cc3ccccc3F)c2c1=O)NCc1ccccc1Cl	/	/	/	21µM*	-15%	18µM*
N#Cc1c(-c2ccccc2)c(-c2ccccc2)n(Cc2ccco2)c1NC(=O)c1cccs1	-3%	-3%	-4	11µM*	0%	?
Cc1ccc(-c2cn3c(n2)sc2cc(C(=O)NCCCN4CCCCC4)ccc23)cc1	/	/	/	1.3µM*	-18%	1.3µM*
CCCOc1ccc(C(C)=O)cc1CSc1nc(O)cc(=O)[nH]1	-2%	4%	17	21µM*	-16%	9.2µM*
Cc1nc(CCN(C)C(=O)c2ccc3nc(Cc4ccccc4F)oc3c2)no1	/	/	/	/	13%	/

High-throughput results from PubChem BioAssay.
